# Rows were chosen to be rich in hits. Some 2.2% of all compounds tested hit in one or more screens of this group.
# MEKK2mut PB1 HTS: MEK5 binding signal on mutant MEKK2 PB1, primary screen, biochemical, multiplex bead flow cytometry, Alexa488-MEK5 | Alexa488-MEK5 binding to MEKK2 mutant | percent response, % at 10 µM | 0.35% of 290,000 active; in the data active = percent response above about 24%, passing the limit was not always enough
# VLA-4 inh: inhibition in human VLA-4 binding assay, primary screen, VLA-4 allosteric modulator project, MLPCN library, flow cytometry, VLA-4 expressing cells. ligand binding flow cytometry. 0.2% of 330,000 active. inhibition, % (about 7 µM as worked out from the volumes in the protocol). Integrin alpha-4 (Homo sapiens), P13612; in the data active = inhibition above about 50%
# Target sequence (P13612 whole entry, looked up): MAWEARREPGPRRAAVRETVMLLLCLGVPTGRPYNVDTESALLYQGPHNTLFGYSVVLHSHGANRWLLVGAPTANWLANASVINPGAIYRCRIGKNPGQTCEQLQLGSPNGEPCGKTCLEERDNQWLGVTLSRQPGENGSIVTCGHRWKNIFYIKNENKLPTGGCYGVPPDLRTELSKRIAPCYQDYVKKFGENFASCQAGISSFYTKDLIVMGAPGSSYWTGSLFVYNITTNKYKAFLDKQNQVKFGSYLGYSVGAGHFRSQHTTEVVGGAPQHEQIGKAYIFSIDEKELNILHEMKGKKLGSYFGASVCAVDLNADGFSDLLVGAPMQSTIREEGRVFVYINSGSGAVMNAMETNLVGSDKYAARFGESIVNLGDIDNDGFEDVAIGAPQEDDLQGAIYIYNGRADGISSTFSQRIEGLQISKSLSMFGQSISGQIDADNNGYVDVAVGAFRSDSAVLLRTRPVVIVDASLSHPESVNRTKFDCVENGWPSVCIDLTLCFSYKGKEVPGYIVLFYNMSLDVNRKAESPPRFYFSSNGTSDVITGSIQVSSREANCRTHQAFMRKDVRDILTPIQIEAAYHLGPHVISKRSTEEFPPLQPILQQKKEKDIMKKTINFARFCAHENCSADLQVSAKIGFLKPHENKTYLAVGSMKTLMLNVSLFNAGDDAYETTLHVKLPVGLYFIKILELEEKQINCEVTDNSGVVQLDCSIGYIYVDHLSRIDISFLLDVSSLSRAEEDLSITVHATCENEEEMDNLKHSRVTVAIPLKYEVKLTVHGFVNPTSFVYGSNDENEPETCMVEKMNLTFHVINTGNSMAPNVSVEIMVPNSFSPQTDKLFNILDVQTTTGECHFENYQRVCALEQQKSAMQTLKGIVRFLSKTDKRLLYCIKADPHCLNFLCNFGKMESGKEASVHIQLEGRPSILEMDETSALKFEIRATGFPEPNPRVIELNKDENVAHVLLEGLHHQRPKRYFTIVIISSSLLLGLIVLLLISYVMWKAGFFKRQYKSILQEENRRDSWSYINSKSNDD
# MEKK2 WT-MEK5: modulators of MEK5 binding to wildtype MEKK2, primary screen, biochemical, multiplex bead flow cytometry, Alexa488-MEK5; Mitogen-activated protein kinase kinase kinase 2 (Homo sapiens), Q9Y2U5; Alexa488-MEK5 binding to MEKK2 WT; actives lie on both sides; binding response (% of control), % at 10 µM; 1.1% of 290,000 active; in the data active = binding response below about 67% or above about 130%
# MEKK3 PB1 HTS: modulators of MEKK3-MEK5 PB1 binding, primary screen, biochemical, wildtype MEKK3, multiplex bead flow cytometry, Alexa488-MEK5. Mitogen-activated protein kinase kinase kinase 3 (Homo sapiens), Q99759. bead-based flow cytometry, Alexa488-MEK5 binding to MEKK3; actives lie on both sides; 0 = blocked by unlabeled MEK5, 100 = vehicle. binding response (% of control), % at 10 µM. 1.4% of 290,000 active. AID 1529, 2009;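 active = binding response more than 3 SD above or below the average of its plate-row segment, actives on both sides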;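 also: Alexa488 bead fluorescence after subtracting the streptavidin-only scavenger bead signal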
# VLA-4 allo CP: retest of VLA-4 allosteric modulators, confirmation, cell-based, cherry-picked plates, U937, HUTS-21 LIBS antibody | shares compounds with VLA-4 inh | U937 cells, HUTS-21 LIBS mAb binding, flow cytometry; LDV ligand present at threefold Kd | inhibition, % at 6.7 µM | 2% of 1,300 active | AID 2813, 2010; in the data active = inhibition above about 40%;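 also: 0% = ligand without compound and 100% = no ligand background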
# * marks the source's active call; other numbers are inactive results; · = not tested or not shown; ! = a repeat was not active.
SMILES,MEKK2mut PB1 HTS,VLA-4 inh,MEKK2 WT-MEK5,MEKK3 PB1 HTS,VLA-4 allo CP
CCn1c2ccccc2c2cc(NC(=O)c3cc(OC)cc(OC)c3)ccc21,1,47,100,101,32
COC(=O)[C@]1(Cc2ccccc2)N[C@H](CN(C)C(=O)Nc2ccc(OC)cc2)[C@@H]2C(=O)N(Cc3ccccc3)C(=O)[C@@H]21,·,-2,·,·,5
O=C(c1ccc(Br)cc1)c1cc([N+](=O)[O-])ccc1N1CCOCC1,-2,5,103,97,17
CCOc1ccc(Oc2ccc(NC(=O)[C@@H](NC(N)=O)[C@@H](C)CC)cc2)cc1,4,2,111,111,·
N#Cc1cccc(NS(=O)(=O)c2ccccc2Cl)c1,·,16,·,·,3
COC(=O)/C=C1\S/C(=N/N=C/c2ccc(Cl)cc2)NC1=O,-12,-10,86,87,·
CN(Cc1cccc(F)c1)C(=O)c1ccc(S(=O)(=O)N2CCOCC2)cc1,·,0,·,·,·
COc1ccc(N2CCN(C(=O)c3ccc4ccccc4n3)CC2)cc1,-19,41,73,71,7
O=C(NCc1ccco1)c1cc(S(=O)(=O)N2CCCc3ccccc32)ccc1Cl,5,14,103,101,·
COc1ccc(C2=NOC(CNC(=S)N3CCOCC3)C2)cc1 (centres undefined),-9,-6,91,88,·
Cc1ccc(N(CC(=O)Nc2ccc(Br)c(C)c2)S(=O)(=O)c2c(C)[nH]c(=O)[nH]c2=O)cc1,-12,-5,95,94,-4
O=C1[C@@H]2Cc3c([nH]c4ccccc34)CN2C(=O)CN1CCCCCO,6,-50,104,102,·
Clc1ccc(C2=NN(c3ccccc3)C(c3ccco3)C2)cc1 (centres undefined),-14,-3,91,89,·
CCn1c2ccccc2c2cc(NC(=O)c3cc(OC)c(OC)c(OC)c3)ccc21,-3,11,98,99,·
C/C=N\NC(=O)COc1cc(C)ccc1C,-4,19,102,103,·
COc1ccc(S(=O)(=O)N2CCOC2CNC(=O)C(=O)NCc2ccccn2)cc1C (centres undefined),3,-26,101,97,·
CC(=O)OCC(=O)[C@@]1(O)CC[C@H]2[C@@H]3CCC4=CC(=O)C=C[C@]4(C)[C@@]3(F)[C@@H](O)C[C@@]21C,·,-13,·,·,·
CCN(C[C@H]1N[C@@](Cc2ccccc2)(C(=O)OC)[C@H]2C(=O)N(Cc3ccccc3)C(=O)[C@@H]12)S(=O)(=O)c1ccc(-c2ccccc2)cc1,·,-27,·,·,-5
Cc1cc(C(=O)Nc2ccc(Cl)cc2)on1,-1,20,109,104,·
CN(C)c1cc[n+](CC(=O)Nc2ccc(OC(F)F)cc2)cc1,-10,0,75,85,·
O=C(Nc1ccccc1)Nc1cccc(C(F)(F)F)c1,0,3,106,111,·
Cc1cc(Cl)ccc1NC(=O)Cn1cncn1,-1,53*,108,112,-1
O=C(COc1ccc(Br)cc1)Nc1ccccc1C(=O)NC1CC1,·,9,·,·,·
CCCCSc1nnc2[nH]c(=O)cc(N)n12,5,-11,106,104,·
NC(=O)c1cc(S(=O)(=O)NCCc2ccc(S(N)(=O)=O)cc2)cs1,5,4,103,100,·
SMILES,MEKK2mut PB1 HTS,VLA-4 inh,MEKK2 WT-MEK5,MEKK3 PB1 HTS,VLA-4 allo CP
O=C(Cn1cnc([N+](=O)[O-])n1)N/N=C/c1ccccc1O,7,-2,102,101,·
COc1ccc2c(c1)N(C)/C(=C1/SC(=NCc3ccccc3)N(c3ccccc3)C1=O)S2,10,90*,99,104,5
Cc1ccc(C(C(=O)NCCc2ccccc2)N(C(=O)c2csnn2)C2CC2)o1 (centres undefined),0,54*,98,100,6
COC(=O)[C@]1(Cc2ccccc2)N[C@H](CN(C)S(=O)(=O)c2ccc(-c3ccccc3)cc2)[C@@H]2C(=O)N(Cc3ccccc3)C(=O)[C@@H]21,·,-11,·,·,-2
Cc1cc(C(=O)NC(C)CCC(C)C)c2ccccc2n1 (centres undefined),4,16,106,104,·
Cc1cc2c(n1-c1ccc(C(=O)O)cc1)CCCCC2,-1,8,100,106,·
COc1ccc(N(CC(=O)Nc2cc(Cl)ccc2OC)S(=O)(=O)c2c(C)[nH]c(=O)[nH]c2=O)cc1,-1,0,94,94,-5
O=C(CSc1ccc2nnc(-c3cccnc3)n2n1)NCC1CCCO1 (centres undefined),4,-20,104,103,2
CC(=O)c1cccc(CN2CCC(C(=O)Nc3cccc(-c4ccn[nH]4)c3)CC2)c1,13,7,134,106,·
COc1ccc(N(CC(=O)N/N=C/c2ccc3c(c2)OCO3)S(=O)(=O)c2ccccc2)cc1,-11,3,90,101,·
O=C(/C=C/c1ccccc1)NNc1ccc(Cl)cc1,-4,55*,95,101,3
CCOc1ccc(CN(CCO)CCO)cc1[N+](=O)[O-],1,90*,103,101,2
Cc1ccc(NS(=O)(=O)c2ccc(-c3cnc(C4CC4)o3)cc2)c(C)c1,5,55*,100,106,47*
CCc1ccc(C2C3=C(CC(C)(C)CC3=O)Nc3c2c(=O)[nH]c2nc(C)nn32)cc1 (centres undefined),1,57*,105,104,6
COc1ccc(-c2sc3cc4c(cc3c2-c2ccc(OCCN3CCCCC3)cc2)OCO4)cc1,·,·,·,·,0
CCOc1ccccc1NC(=O)C1CCCN(S(=O)(=O)c2ccc3c(c2)C(C)(C)C(=O)N3C)C1 (centres undefined),-1,50*,98,103,0
COc1ccc(CNC(=O)Cn2c(=O)oc3ccccc32)cc1OC,4,97*,104,97,-11
COc1ccccc1/C=N/NC(=O)CCn1cnc2ccccc21,0,58*,103,126,-1
NS(=O)(=O)c1cc(C(=O)OCC(=O)Nc2ccc(Cl)cc2[N+](=O)[O-])ccc1Cl,-2,52*,99,99,7
CCN(CC(=O)Nc1ccc2c(c1)OCCO2)C(=O)c1ccc(Cl)cc1Cl,·,23,·,·,·
CCOC(=O)N1CCN(Cc2nc3cc(NC(=O)CC(C)C)ccc3n2CC)CC1,0,51*,105,103,-1
COc1ccc(OC)c(C(=O)COC(=O)CNC(=O)C2CCCCC2)c1,3,60*,109,112,-8
CCNC(=O)COC(=O)c1cc(S(=O)(=O)N2CCCc3ccccc32)ccc1Cl,-3,7,92,94,-3
CC1CCN(C(=O)c2cc(S(=O)(=O)N3CCOCC3)ccc2N2CCCC2)CC1,·,21,·,·,·
COc1cccc(-n2c(Cc3cc(=O)[nH]c(=O)[nH]3)nnc2SCC(=O)N2CCCCCC2)c1,0,-5,96,96,9

# Screening data (PubChem)
